A short description of test [1]: E. coli DRC41 culture turbidity changes, primary screen, E. coli filamentation inducer project, strain DRC41, OD650, 48 h (AID 1152).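 Note: E. coli MC1000 strain DRC41 lacking acrAB efflux pump and sulA.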 The conditions noted are these: E. coli DRC41 (acrAB sulA), higher = more signal, called active from +8 up or from −8 down.
Test [2] is described as follows: small-molecule binders of probe aLefty1, primary screen, biochemical, small-molecule microarray, 635/667 nm fluorescence (AID 1153).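 Note: score merges spot fluorescence with signal-to-noise ratio from the scanned slide images.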 The conditions noted are these: higher = more signal.
Test [3] in a line: PSAC antagonists in infected red cells, primary screen, cell-based, P. falciparum Indochina, OD700, 1 h (AID 1154). The conditions noted are these: P. falciparum Indochina infected RBC osmotic lysis, higher = more signal, called active from +8 up or from −8 down.
Test [4] in a line: PSAC antagonists in infected red cells, primary screen, cell-based, P. falciparum Indochina, OD700, 2 h (AID 1155).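 Note: lysis reports solute entry through the parasite surface anion channel PSAC; channel blockers reduce lysis of infected cells.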 The conditions noted are these: P. falciparum Indochina infected erythrocytes, osmotic lysis OD700; higher = more signal, called active from +8 up or from −8 down.
Test [5] in a line: osmotic lysis modulators in infected erythrocytes, primary screen, PSAC antagonist project, cell-based, P. falciparum Indochina, OD700, 3 h (AID 1156). The conditions noted are these: higher = more signal, called active from +8 up or from −8 down.
The nature of test [6]: PSAC antagonists in infected red cells, primary screen, cell-based, P. falciparum Indochina, OD700, 18 h (AID 1157). The conditions noted are these: P. falciparum Indochina infected erythrocytes, osmotic lysis OD700, 18 h; higher = more signal, called active from +8 up or from −8 down.
Test [7] is described as follows: modulators of S6 phosphorylation in cells, primary screen, cell-based, A549, cytoblot, luminescence, serum-stimulated (AID 1158).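 Note: serum-stimulated A549 lung adenocarcinoma cells; signal is phosphorylated S6 detected by cytoblot immunostaining with HRP secondary.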 The conditions noted are these: A549 phospho-S6 cytoblot, 5 h, higher = more signal.
The target in test [8] is NADPH oxidase 2 (Homo sapiens) (UniProt P04839). Nature of the test: NOX2-dependent H2O2 signal modulators, primary screen, NOX inhibitor project, cell-based, HEK293-NOX2, PMA-stimulated, Amplex Red fluorescence (AID 1159). Note: test concentration not given here. The conditions noted are these: 45 min, higher = more signal, called active from +8 up or from −8 down.
Chain of NADPH oxidase 2 (Homo sapiens) (P04839 whole entry, looked up): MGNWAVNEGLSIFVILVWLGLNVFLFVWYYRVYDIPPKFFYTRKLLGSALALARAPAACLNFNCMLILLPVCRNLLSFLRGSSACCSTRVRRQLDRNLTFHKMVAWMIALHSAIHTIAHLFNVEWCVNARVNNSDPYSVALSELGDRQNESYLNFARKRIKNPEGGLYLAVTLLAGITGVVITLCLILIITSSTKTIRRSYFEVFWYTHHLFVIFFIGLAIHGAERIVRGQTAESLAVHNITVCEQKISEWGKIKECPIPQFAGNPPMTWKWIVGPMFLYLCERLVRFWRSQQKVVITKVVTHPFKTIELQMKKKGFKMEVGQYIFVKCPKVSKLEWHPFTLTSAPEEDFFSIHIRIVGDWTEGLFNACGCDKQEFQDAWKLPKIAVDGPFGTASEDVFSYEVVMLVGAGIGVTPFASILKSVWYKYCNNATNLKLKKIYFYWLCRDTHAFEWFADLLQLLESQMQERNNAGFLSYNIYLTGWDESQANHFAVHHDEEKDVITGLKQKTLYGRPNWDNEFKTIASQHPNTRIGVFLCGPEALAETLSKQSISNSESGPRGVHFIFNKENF
Test [9] addresses NADPH oxidase 4 (Homo sapiens) (UniProt Q9NPH5). Nature of the test: NOX4-dependent H2O2 signal modulators, primary screen, NOX inhibitor project, cell-based, HEK293-NOX4, tetracycline-induced, Amplex Red fluorescence (AID 1160). The conditions noted are these: 45 min, higher = more signal, called active from +8 up or from −8 down.
In test [10] the target is NADPH oxidase 5 (Homo sapiens) (UniProt Q96PH1). Nature of the test: NOX5-dependent H2O2 signal modulators, primary screen, NOX inhibitor project, cell-based, HEK293-NOX5, Amplex Red fluorescence (AID 1161). The conditions noted are these: HEK293-NOX5, ionomycin, 45 min, higher = more signal.
Chain of NADPH oxidase 5 (Homo sapiens) (Q96PH1 whole entry, looked up): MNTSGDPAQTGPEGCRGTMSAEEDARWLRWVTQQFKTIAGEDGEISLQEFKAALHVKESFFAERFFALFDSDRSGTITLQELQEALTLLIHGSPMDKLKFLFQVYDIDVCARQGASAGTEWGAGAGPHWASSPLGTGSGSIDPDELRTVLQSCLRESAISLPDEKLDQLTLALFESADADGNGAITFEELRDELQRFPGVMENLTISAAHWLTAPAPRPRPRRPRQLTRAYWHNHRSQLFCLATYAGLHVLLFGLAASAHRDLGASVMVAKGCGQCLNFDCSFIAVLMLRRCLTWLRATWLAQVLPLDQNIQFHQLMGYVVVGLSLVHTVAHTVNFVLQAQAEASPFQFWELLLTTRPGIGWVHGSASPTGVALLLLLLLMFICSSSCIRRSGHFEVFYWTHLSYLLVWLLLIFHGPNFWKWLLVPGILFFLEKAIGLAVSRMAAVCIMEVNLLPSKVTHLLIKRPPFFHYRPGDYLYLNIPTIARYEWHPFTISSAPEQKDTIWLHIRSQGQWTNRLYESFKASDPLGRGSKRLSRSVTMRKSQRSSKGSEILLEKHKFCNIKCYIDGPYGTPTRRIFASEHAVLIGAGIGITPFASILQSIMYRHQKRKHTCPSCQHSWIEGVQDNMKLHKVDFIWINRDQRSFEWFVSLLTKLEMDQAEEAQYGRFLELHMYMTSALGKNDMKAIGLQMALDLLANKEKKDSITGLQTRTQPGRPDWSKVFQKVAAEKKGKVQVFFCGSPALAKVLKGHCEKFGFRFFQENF
Test [11] in a line: A549 cell viability effects, profiling panel, calcein-AM fluorescence, 48 h, basal (AID 1162). Note: test concentration not given here. The conditions noted are these: higher = more signal.
Test [12] can be described thus: adipocyte viability effects, profiling panel, cell-based, 3T3-L1 adipocytes, calcein-AM fluorescence, 48 h, basal (AID 1163). Note: test concentration not given here. The conditions noted are these: 3T3-L1 adipocytes viability, higher = more signal.
A short description of test [13]: HepG2 cell viability effects, profiling panel, calcein-AM fluorescence, 48 h, basal (AID 1164). Note: test concentration not given here. The conditions noted are these: higher = more signal.
A short description of test [14]: MM1S cell viability effects, profiling panel, calcein-AM fluorescence, 48 h, basal (AID 1165).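 Note: viability of MM1S multiple myeloma cells under basal unstimulated conditions; test concentration not given here.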 The conditions noted are these: higher = more signal.
Test [15] can be described thus: basal RPMI8226 viability, no added stimulus, profiling panel, cell-based, calcein-AM fluorescence, 48 h, PK04 Diversity Set (AID 1166).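 Note: cells grown under basal conditions without added stimulus; test concentration not given here.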 The conditions noted are these: RPMI8226 myeloma viability, higher = more signal.
Test [16] can be described thus: basal HepG2 mitochondrial membrane potential changes, profiling panel, cell-based, JC-1 fluorescence, 24 h, 100 nL compound (AID 1167). Note: test concentration not given here. The conditions noted are these: higher = more signal.
Test [17] can be described thus: basal 3T3-L1 adipocyte mitochondrial potential changes, profiling panel, cell-based, JC-1 fluorescence, 3T3-L1 adipocytes, 24 h, 100 nL compound (AID 1168). Note: test concentration not given here. The conditions noted are these: JC-1 mitochondrial fluorescence, higher = more signal, called active from +8 up or from −8 down.
Test [18] is described as follows: basal RPMI8226 mitochondrial membrane potential changes, profiling panel, cell-based, JC-1 fluorescence, 24 h, 100 nL compound (AID 1169). Note: test concentration not given here. The conditions noted are these: RPMI8226 myeloma, JC-1 mitochondrial potential fluorescence, higher = more signal.
Test [19] is described as follows: basal MM1S mitochondrial membrane potential changes, profiling panel, cell-based, JC-1 fluorescence, 24 h, 100 nL compound (AID 1170). Note: test concentration not given here. The conditions noted are these: higher = more signal.
Test [20] is described as follows: A549 lung cancer cell viability effects, profiling panel, resazurin fluorescence, 24 h, PK04 Diversity Set (AID 1171). Note: test concentration not given here. The conditions noted are these: higher = more signal, called active from +8 up or from −8 down.

The source of these data is PubChem BioAssay.

Activity calls are given as the source filed them.

Chain of NADPH oxidase 4 (Homo sapiens) (Q9NPH5 whole entry, looked up): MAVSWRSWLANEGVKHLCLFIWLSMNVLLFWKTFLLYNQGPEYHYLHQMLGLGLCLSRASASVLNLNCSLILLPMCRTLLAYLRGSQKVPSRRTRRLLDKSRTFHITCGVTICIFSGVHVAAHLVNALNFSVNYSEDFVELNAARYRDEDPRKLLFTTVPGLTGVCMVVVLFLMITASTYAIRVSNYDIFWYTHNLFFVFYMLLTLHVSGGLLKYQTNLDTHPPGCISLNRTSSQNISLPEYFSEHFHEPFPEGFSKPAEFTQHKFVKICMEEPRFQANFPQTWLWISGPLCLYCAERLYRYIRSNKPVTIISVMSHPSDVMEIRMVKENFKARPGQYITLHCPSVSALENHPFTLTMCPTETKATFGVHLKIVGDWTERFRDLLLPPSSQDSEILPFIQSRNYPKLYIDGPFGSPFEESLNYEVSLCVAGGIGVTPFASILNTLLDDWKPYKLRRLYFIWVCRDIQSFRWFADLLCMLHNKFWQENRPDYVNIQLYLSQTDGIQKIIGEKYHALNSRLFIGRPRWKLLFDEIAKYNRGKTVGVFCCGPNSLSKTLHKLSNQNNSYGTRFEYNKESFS

For `C=C[C@@H](C)[C@@H](OC(=O)Nc1ccc(OC)cc1)c1ccc(O)c2ccccc12`, the z-score in [1] was 0.0598 (inactive); in [3] it was 2.46 (inactive); in test [4], 0.661 (inactive); in test [5], 0.0162 (inactive); in test [6], 0.354 (inactive); in [7], 0.382. Also, the z-score in test [8] is -5.9 (inactive); in test [9], -1.81 (inactive); in [10], -0.437; in test [11], -1.24; in test [12], -0.336; in [13], -1.63. The z-score in test [14] is -2.72; in test [15], -4.29; in test [16] it was -3.19; in test [17], -0.425 (inactive); in test [18], -1.13; in test [19], -1.23. For the same compound, the z-score in test [20] is -0.527 (inactive). Besides, in test [2], the composite z-score is -0.0222.

With `COC(=O)[C@@]1(Cc2ccc(F)cc2)[C@H]2c3cc(C(=O)N(C)C)n(CCc4c[nH]c5ccc(OC)cc45)c3C[C@H]2CN1C(=O)c1ccccc1`, the z-score in [1] is -1.77 (inactive); in test [3] it was 6.52 (inactive); in [4], 0.1 (inactive); in test [5] it was 1.24 (inactive); in test [6], -0.975 (inactive); in test [7], 1.87. Besides, the z-score is -3.45 (inactive) in test [8]; -3.18 (inactive) in test [9]; -5.53 in test [10]; -0.906 in [11]; 0.813 in test [12]; -0.885 in test [13]. Further, the z-score in test [14] was -0.64; in test [15], -1.79; in test [16] it was 0.922; in test [17], -0.939 (inactive); in test [18], -0.262; in test [19], -1.82. Moreover, the z-score in test [20] was -0.752 (inactive). Also, in [2], the composite z-score was determined as 0.441.

`O=C1OCC=C[C@H]2OC34C=CCN(Cc5ccccc5)C(=O)[C@H]3N(CCCO)C(=O)[C@@H]4[C@@H]12` (stereo not given in full): the z-score in test [1] is 2.57 (inactive); in [3], 0.599 (inactive); in test [4] it was -1 (inactive); in [5], 1.01 (inactive); in test [6], -1.05 (inactive); in [7], 0.833. In addition, the z-score in test [8] is -0.548 (inactive); in test [9], -1.29 (inactive); in test [10], -1.17; in test [11] it was -0.518; in test [12], 0.676; in test [13], -1.28. For the same compound, the z-score was 0.772 in test [14]; 0.0919 in test [15]; 0.0708 in test [16]; -0.0748 (inactive) in test [17]; 0.242 in test [18]; 0.252 in [19]. Moreover, the z-score in test [20] is -0.196 (inactive). This compound came in with a composite z-score in test [2] of 1.27.

For `C=CC[C@]1(C(=O)NCCN2CCOCC2)N=C(c2ccc(OCCCO)cc2)O[C@H]1c1ccccc1N=[N+]=[N-]`, the z-score in [1] is 1.39 (inactive); in test [3], 30.7 (active); in [4], 28.6 (active); in [5], 2.5 (inactive); in test [6], 5.98 (inactive); in test [7] it was -0.106. The z-score in [8] is -0.798 (inactive); in [9], 1.5 (inactive); in test [10] it was 0.108; in test [11] it was 0.0657; in test [12] it was 0.572; in [13], 0.353. Also, the z-score was -1.05 in test [14]; -0.766 in test [15]; 1.03 in [16]; 1.98 (inactive) in test [17]; -0.701 in test [18]; 0.472 in test [19]. The z-score in test [20] was 0.0624 (inactive). The compound also displayed a composite z-score in test [2] of 0.14.

Turning to `O=C1c2ccccc2[C@](Cc2ccccc2I)(C(=O)O)[C@H](c2ccc(CO)cc2)N1Cc1ccccc1C(F)(F)F`, the z-score in test [1] is -0.0668 (inactive); in [3], 3.59 (inactive); in [4], 1.01 (inactive); in test [5], 0.737 (inactive); in test [6], 0.915 (inactive); in [7], -0.419. Besides, the z-score in test [8] was 1.66 (inactive); in [9], -0.832 (inactive); in test [10], -0.533; in test [11] it was -0.26; in test [12] it was -0.24; in [13], 0.458. The z-score in test [14] is -1.58; in [15] it was -2.58; in [16] it was -0.51; in [17] it was -0.476 (inactive); in test [18], -0.832; in test [19], -0.478. Besides, the z-score in test [20] is 0.427 (inactive). Moreover, the composite z-score in [2] is 0.215.

As for `O=C1NC(=O)C2C1C=CC(C(O)c1cccs1)N2Nc1ccccn1` (stereo not given), the z-score was 0.218 (inactive) in test [1]; 0.624 (inactive) in test [3]; 0.253 (inactive) in test [4]; -0.285 (inactive) in test [5]; 0.853 (inactive) in test [6]; -0.726 in test [7]. Moreover, the z-score is 0.659 (inactive) in [8]; -1.32 (inactive) in test [9]; -0.795 in [10]; 1.74 in test [11]; -0.508 in test [12]; 0.714 in [13]. The z-score is 0.119 in test [14]; 1.13 in test [15]; 0.674 in test [16]; 0.112 (inactive) in test [17]; 0.268 in test [18]; 0.0729 in test [19]. Besides, the z-score in [20] is -1.06 (inactive). Further, the composite z-score in test [2] was -0.0035.

As to `CC1CC/C=C\[C@H]2OC34C=CCN(CCN5CCOCC5)C(=O)[C@H]3N(CCCCCO)C(=O)[C@@H]4C2C(=O)O1` (stereo not given in full), the z-score is -0.346 (inactive) in test [1]; 0.851 (inactive) in [3]; 0.618 (inactive) in test [4]; 0.007 (inactive) in [5]; 0.257 (inactive) in test [6]; 0.165 in [7]. In addition, the z-score in test [8] is 0.545 (inactive); in test [9] it was -0.277 (inactive); in test [10] it was 1.03; in test [11], -0.365; in [12], 0.374; in test [13], 0.68. Besides, the z-score in test [14] is 1.09; in [15], 0.0186; in [16], -0.461; in [17], -0.189 (inactive); in test [18], -0.0345; in test [19], -0.107. Further, the z-score in [20] was -0.19 (inactive). For the same compound, in test [2], the composite z-score is -0.409.

For `CO[C@H]1O[C@H](CO)[C@@H](OC(=O)Nc2cccc(F)c2)[C@H](OC(=O)Nc2ccccc2-c2ccccc2)[C@@H]1OC(=O)Nc1ccccc1-c1ccccc1`, the z-score in test [1] was 0.538 (inactive); in test [3], 3.1 (inactive); in test [4] it was 2.23 (inactive); in test [5], 0.346 (inactive); in test [6], 1.68 (inactive); in [7], 0.0437. Further, the z-score in test [8] was -2.45 (inactive); in test [9], -0.551 (inactive); in test [10], -0.608; in test [11] it was -2.35; in test [12], 0.63; in test [13], -1.85. For the same compound, the z-score in test [14] was -2.28; in test [15], -2.37; in test [16] it was -0.27; in [17] it was 0.827 (inactive); in test [18], -0.877; in test [19], -1.38. Also, the z-score in [20] is -2.79 (inactive). For the same compound, in test [2], the composite z-score is 0.257.

Take `C[N+](C)(C)CCCC[C@@H]1NC(=O)[C@@H]2C[C@H](C(=O)NCCCCCCNC(=O)CS)[C@H](c3cccc(OCCO)c3)N2C1=O`: the z-score is -0.0169 (inactive) in [1]; 5.87 (inactive) in [3]; 1.39 (inactive) in test [4]; -0.293 (inactive) in test [5]; 0.644 (inactive) in [6]; 0.133 in test [7]. The z-score in test [8] is 1.85 (inactive); in test [9] it was 1.12 (inactive); in test [10] it was 1.45; in test [11], -0.14; in test [12], -0.0406; in [13], 1.5. In addition, the z-score was 0.954 in test [14]; 0.186 in test [15]; 1.53 in test [16]; 0.215 (inactive) in [17]; 0.476 in test [18]; -0.677 in test [19]. For the same compound, the z-score in test [20] is -0.333 (inactive). Besides, the composite z-score in test [2] is -0.012.
